Potency estimated from few doses data for 6 compounds are collected here from publication PMC11062922 (Nature Chemical Biology, 2023).

Molecules are shown by their SMILES. Where two headings read alike, the source gives them in different places.

What all share (parameters): species or system human, MV4-11 + K-562 + COLO205 + SK-N-BE2 + OVCAR-8
One assay has as its system CDK7. Conditions: read-out: apparent Kd, n = 1.
For another assay, the system named is ERCC2. The settings on record: read-out: apparent Kd, n = 1.
The test system of a further assay is FER. The settings on record: read-out: apparent Kd, n = 1.
In a further assay the test system is LATS1. The settings on record: read-out: apparent Kd, n = 1.
Another assay has as its system MARK4. The settings on record: read-out: apparent Kd, n = 1.
The next assay deals with PLK4. Conditions: read-out: apparent Kd, n = 1.
Another assay has as its system PRKAA1. The settings on record: read-out: apparent Kd, n = 1.
A further assay has as its system PRKAG1. Conditions: read-out: apparent Kd, n = 1.
Another assay relates to PTK2B. The settings on record: read-out: apparent Kd, n = 1.
In the next assay the test system is PTK2. Conditions: read-out: apparent Kd, n = 1.
A further assay concerns RPS6KA6. The settings on record: read-out: apparent Kd, n = 1.
For another assay, the system named is STK10. The settings on record: read-out: apparent Kd, n = 1.
For another assay, the system named is DYRK1A. The settings on record: read-out: apparent Kd, compound concentrations: 100 nM and 1000 nM (sheet 'Samples'), n = 1.
Another assay concerns PRKCQ. The settings on record: read-out: apparent Kd, n = 1.
A further assay deals with PRKD2. The settings on record: read-out: apparent Kd, n = 1.
In a further assay the test system is PRKD3. The settings on record: read-out: apparent Kd, n = 1.
In a further assay the test system is MYLK3. The settings on record: read-out: apparent Kd, n = 1.
Another assay relates to PRKCD. The settings on record: read-out: apparent Kd, n = 1.
A further assay relates to CDKL5. Conditions: read-out: apparent Kd; compound concentrations: 100 nM and 1000 nM (sheet 'Samples'), CATDS: 7.5103535509973398E-3; n = 1.
Where [1] appears, read: compound concentrations:100 nM and 1000 nM (sheet 'Samples').

As for `CN1C[C@@H]2Cn3c(c(C4=C(c5cn(C)c6ccccc56)C(=O)NC4=O)c4ccccc43)C[C@H]2C1.Cl` [RO0320234-001], the potency estimated from few doses was 137 nM with CDK7 (setting [1]); 123 nM in the assay on ERCC2 (setting [1]); 94.8 nM in the assay with FER (setting [1]); 1780 nM with LATS1 (setting [1]); 1210 nM with MARK4 (setting [1]); 500 nM in the assay on PLK4 (setting [1]). Moreover, the potency estimated from few doses is 248 nM in the assay on PRKAA1 (setting [1]); 352 nM in the assay with PRKAG1 (setting [1]); 193 nM in the assay on PTK2B (setting [1]); 129 nM in the assay with PTK2 (setting [1]); 215 nM in the assay with RPS6KA6 (setting [1]); 2020 nM in the assay on STK10 (setting [1]).

Regarding `CONC1=NC(=O)/C(=C/c2ccc3ncccc3c2)S1` [RO4613269-000], in the assay with DYRK1A (CATDS: 0.14801064181583801), the potency estimated from few doses was 1100 nM.

As for `Clc1cc(Cl)cc(Nc2ccnc(Nc3cc(Cl)cc(Cl)c3)n2)c1` [GSK175726A], the potency estimated from few doses in the assay with CDK7 (compound concentrations: 100 nM and 1000 nM (sheet 'Samples'), CATDS: 1.9330129421886999E-2) was 142 nM; in the assay on ERCC2 (compound concentrations: 100 nM and 1000 nM (sheet 'Samples'), CATDS: 2.00031391959163E-2), 132 nM; in the assay with FER (compound concentrations: 100 nM and 1000 nM (sheet 'Samples'), CATDS: 2.0209257750724199E-2), 130 nM; in the assay on LATS1 (compound concentrations: 100 nM and 1000 nM (sheet 'Samples'), CATDS: 8.3705854443938306E-3), 1830 nM; in the assay on MARK4 (compound concentrations: 100 nM and 1000 nM (sheet 'Samples'), CATDS: 9.0821419541050104E-3) it was 1200 nM; with PLK4 (compound concentrations: 100 nM and 1000 nM (sheet 'Samples'), CATDS: 9.9833619636259807E-3), 805 nM. The potency estimated from few doses with PRKAA1 (compound concentrations: 100 nM and 1000 nM (sheet 'Samples'), CATDS: 1.70258179859262E-2) was 183 nM; in the assay with PRKAG1 (compound concentrations: 100 nM and 1000 nM (sheet 'Samples'), CATDS: 2.2079366714636301E-2), 110 nM; with PRKCQ (compound concentrations: 100 nM and 1000 nM (sheet 'Samples'), CATDS: 8.3428687268584899E-3), 1870 nM; in the assay with PTK2B (compound concentrations: 100 nM and 1000 nM (sheet 'Samples'), CATDS: 1.7764778222698001E-2), 168 nM; in the assay on PTK2 (compound concentrations: 100 nM and 1000 nM (sheet 'Samples'), CATDS: 2.2055583015587899E-2), 111 nM; with RPS6KA6 (compound concentrations: 100 nM and 1000 nM (sheet 'Samples'), CATDS: 2.32464475712073E-2), 101 nM. Moreover, the potency estimated from few doses with STK10 (compound concentrations: 100 nM and 1000 nM (sheet 'Samples'), CATDS: 8.4721916216742802E-3) was 1710 nM.

For the compound `Cc1cccc(-c2nc(Nc3ccncc3)c3sccc3n2)n1` [GW869641X], the potency estimated from few doses in the assay on PRKD2 (setting [1]) is 1.4 nM; in the assay on PRKD3 (setting [1]), 3.56 nM; in the assay on STK10 (setting [1]) it was 1730 nM.

For `NCCNS(=O)(=O)c1ccc(-c2ccnc3[nH]ccc23)cc1` [GSK977617A], the potency estimated from few doses in the assay on CDK7 (setting [1]) is 159 nM; in the assay on ERCC2 (setting [1]) it was 203 nM; in the assay on FER (setting [1]), 238 nM; in the assay on LATS1 (setting [1]), 121 nM; in the assay on MYLK3 (setting [1]), 996 nM; in the assay with PLK4 (setting [1]) it was 584 nM. The potency estimated from few doses was 453 nM in the assay with PRKAA1 (setting [1]); 1080 nM in the assay on PRKCD (setting [1]); 1950 nM in the assay with PRKCQ (setting [1]); 335 nM in the assay with PTK2B (setting [1]); 343 nM with PTK2 (setting [1]); 373 nM with RPS6KA6 (setting [1]). Besides, the potency estimated from few doses with STK10 (setting [1]) was 2400 nM.

Consider `CCOC(=O)N1CCC(n2cnc(-c3ccc(F)cc3)c2-c2ccnc(N)n2)CC1` [SB-219952], for which the potency estimated from few doses in the assay on CDK7 (compound concentrations: 100 nM and 1000 nM (sheet 'Samples'), CATDS: 2.08118175664989E-2) was 201 nM; with CDKL5 it was 2170 nM; in the assay with DYRK1A (CATDS: 7.51253046880054E-3), 2170 nM; with ERCC2 (compound concentrations: 100 nM and 1000 nM (sheet 'Samples'), CATDS: 2.0109331844810101E-2), 213 nM; with FER (compound concentrations: 100 nM and 1000 nM (sheet 'Samples'), CATDS: 1.3888971219533201E-2), 416 nM; in the assay with LATS1 (compound concentrations: 100 nM and 1000 nM (sheet 'Samples'), CATDS: 8.0711896225058692E-3), 1650 nM. Besides, the potency estimated from few doses with MYLK3 (compound concentrations: 100 nM and 1000 nM (sheet 'Samples'), CATDS: 7.2973663588222501E-3) was 2470 nM; in the assay with PLK4 (compound concentrations: 100 nM and 1000 nM (sheet 'Samples'), CATDS: 1.18225591983295E-2) it was 582 nM; in the assay on PRKAA1 (compound concentrations: 100 nM and 1000 nM (sheet 'Samples'), CATDS: 1.3066263921832201E-2), 471 nM; with PRKAG1 (compound concentrations: 100 nM and 1000 nM (sheet 'Samples'), CATDS: 1.03550294618252E-2), 794 nM; in the assay with PRKCD (compound concentrations: 100 nM and 1000 nM (sheet 'Samples'), CATDS: 8.2492592697018703E-3), 1530 nM; with PRKD2 (compound concentrations: 100 nM and 1000 nM (sheet 'Samples'), CATDS: 9.3127707603308692E-3), 1050 nM. Moreover, the potency estimated from few doses in the assay on PRKD3 (compound concentrations: 100 nM and 1000 nM (sheet 'Samples'), CATDS: 8.3087862400952096E-3) is 1490 nM; in the assay on PTK2B (compound concentrations: 100 nM and 1000 nM (sheet 'Samples'), CATDS: 1.55357941259002E-2), 336 nM; in the assay with PTK2 (compound concentrations: 100 nM and 1000 nM (sheet 'Samples'), CATDS: 1.3544498558995E-2), 438 nM; in the assay on RPS6KA6 (compound concentrations: 100 nM and 1000 nM (sheet 'Samples'), CATDS: 1.4323736759091399E-2) it was 392 nM; in the assay with STK10 (compound concentrations: 100 nM and 1000 nM (sheet 'Samples'), CATDS: 9.6073353466608804E-3), 964 nM.
